# AmpC detergent: blocks E. coli AmpC beta-lactamase in detergent assay; hit rate 0.041% among 370,000; Potency, µM (doses to about 114 µM), without a hit: top-dose activity change, negative = inhibition, hits mostly inhibitors; AmpC hydrolysis of nitrocefin, absorbance 480 nm, 0.01% Triton; AID 485294;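 note: 0% = no-compound wells and -100% = no-enzyme wells; nearly all actives have a fitted effect of over 25% in size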
# Target sequence (P00811 whole entry, looked up): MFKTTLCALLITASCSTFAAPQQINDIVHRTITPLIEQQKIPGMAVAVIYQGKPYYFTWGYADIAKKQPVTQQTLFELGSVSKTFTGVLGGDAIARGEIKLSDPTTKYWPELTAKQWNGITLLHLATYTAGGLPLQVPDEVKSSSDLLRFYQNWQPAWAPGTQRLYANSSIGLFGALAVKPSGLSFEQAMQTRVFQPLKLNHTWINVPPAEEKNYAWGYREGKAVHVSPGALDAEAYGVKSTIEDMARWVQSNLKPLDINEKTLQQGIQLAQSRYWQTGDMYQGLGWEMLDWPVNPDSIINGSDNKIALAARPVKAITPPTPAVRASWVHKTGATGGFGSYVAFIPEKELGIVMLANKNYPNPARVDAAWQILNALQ
#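 AmpC (5.3 nM in the dispensed reagent) in 20 mM phosphate pH 7.0 with 0.01% (detergent screen) or 0.0001% Triton X-100 was preincubated with compounds for 15 min at room temperature. Nitrocefin was then added from an 800 uM solution, and hydrolysis was followed at 480 nm.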
# LmPK inh: blocks Leishmania mexicana pyruvate kinase activity; Q27686; hit rate 0.37% among 290,000; AID 1721; purified LmPK, Kinase-Glo ATP luminescence, 1 h; Potency, µM (highest dose often 57.5 µM), for the others: at the top dose activity change, negative = inhibition, most hits filed as inhibitors
#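 In 50 mM imidazole pH 7.2 with 7 mM MgCl2, LmPK (0.1 nM) turned over PEP (0.5 mM) and ADP (0.1 mM) for 1 h at room temperature. Luciferase read-out of ATP.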
# RE007 growth inh: less growth of the S. pombe RE007 Vpr strain | Potency, µM (series often up to 92.2 µM), for the others: at the top dose activity change, negative = less growth, usual class: inhibitors | S. pombe RE007 Vpr strain, BacTiter-Glo ATP luminescence, 24 h | hit rate 0.21% among 360,000; active = well fitted falling curve with a large enough effect; inconclusive = small, poorly fitted or top-dose-only effect; inactive = no such curve, though single readings can be large or run the other way; note: nearly all actives have a fitted effect of over 50% in size
#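 Fission yeast RE007 carrying one integrated HIV-1 vpr copy, seeded at OD 0.01 in PMG+AL medium with 23 nL pinned compound. Grown 24 h at 30 degrees; viability read by BacTiter-Glo luminescence after 5 min.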
# FBPA Giardia inh: Giardia lamblia aldolase inhibition; Potency, µM (series often up to 59.6 µM), without a hit: at the highest dose activity, negative = inhibition, actives largely listed as inhibitors; A8B2U2; hit rate 0.71% among 290,000; AID 2451; purified Giardia FBPA; note: nearly all actives have a fitted effect of over 55% in size
# Target sequence (A8B2U2 whole entry, looked up): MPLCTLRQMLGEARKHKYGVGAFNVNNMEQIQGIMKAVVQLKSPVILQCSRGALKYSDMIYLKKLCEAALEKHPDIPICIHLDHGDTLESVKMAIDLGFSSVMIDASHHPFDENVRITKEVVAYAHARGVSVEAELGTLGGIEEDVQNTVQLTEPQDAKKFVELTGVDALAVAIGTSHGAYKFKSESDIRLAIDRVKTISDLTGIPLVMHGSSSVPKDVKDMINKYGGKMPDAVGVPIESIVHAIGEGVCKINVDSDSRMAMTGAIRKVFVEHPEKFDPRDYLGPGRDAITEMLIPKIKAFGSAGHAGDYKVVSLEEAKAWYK
#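 Giardia FBPA (40 nM reagent) was preincubated 10 min at RT with compound (up to 57.5 uM final), then substrate plus GAPDH/TPI/NAD/arsenate coupling system with diaphorase/resazurin was added; resorufin fluorescence (525/598 nm) was read after 20 min.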
# AmpC inh no detg: AmpC beta-lactamase inhibition without detergent | P00811 | AmpC nitrocefin hydrolysis, absorbance 480 nm, 0.0001% Triton | Potency, µM (highest dose often 57.1 µM), for inactives: at the highest dose activity change, negative = inhibition, hits mostly inhibitors | hit rate 0.52% among 330,000 | AID 485341;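 note: plate controls were no compound for no effect and no enzyme for full effect; nearly all actives have a fitted effect of over 20% in size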
#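 AmpC (5.3 nM in the dispensed reagent) in 20 mM phosphate pH 7.0 with 0.01% (detergent screen) or 0.0001% Triton X-100 was preincubated with compounds for 15 min at room temperature. Nitrocefin was then added from an 800 uM solution, and hydrolysis was followed at 480 nm.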
# Tb PYK inh: blocks Trypanosoma brucei pyruvate kinase | Potency, µM (titrated, usually from 76.8 µM), without a hit: at the highest dose activity, negative = inhibition, usual class: inhibitors | hit rate 0.12% among 410,000 | Q57TT1 | TbPYK enzyme, Kinase-Glo Plus ATP luminescence, 45 min | AID 624173; note: nearly all actives have a fitted effect of over 50% in size
#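 Glycolytic pyruvate kinase of T. brucei was incubated with substrate, test compound and 130 uM ADP for 45 minutes at room temperature. Luminescent Kinase-Glo Plus signal was measured after 10 minutes.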
# * hit, by the source's call; ? = inconclusive; . = not tested or not shown; [ ] = dose if it differs, or a comment. An excerpt weighted towards active compounds, which were near 1.4% of everything screened. Unless noted, calls come from the whole dose curve; as a rule, active = well fitted curve in the direction sought with a large enough effect; inconclusive = small, poorly fitted or top-dose-only effect, or another doubt; inactive = no such curve, though single readings can be large; an effect the other way counts as inactive or inconclusive. Unless noted, % is set by controls: 0 for no effect and ±100 for the full control effect; potency is the fitted concentration of half-maximal effect.
SMILES,AmpC detergent,LmPK inh,RE007 growth inh,FBPA Giardia inh,AmpC inh no detg,Tb PYK inh
O=C(O)C1Nc2c(Cl)cc(Cl)c(Cl)c2C2C=CCC12 (stereo not drawn),.,.,5%,.,.,-13%
Cc1cccc(N(C(=O)Cn2nnc3ccccc32)C(C(=O)NC(C)(C)C)c2ccsc2)c1C (stereo not drawn),0%,1%,4%,2%,0.22µM*,-1%
Cc1ccc(OCC(O)Cn2c3ccccc3c3ccccc32)cc1 (stereo not drawn),7%,4%,?,-9%,-4%,-4%
CC(C)(C)C(=O)NCC12C=CC(O1)C1C(=O)N(c3ccccc3)C(=O)C12 (stereo not drawn),?,11%,8.9µM*,-1%,-30%,?
COc1ccc(CCNC(=O)/C(C#N)=C/c2ccc(OCC(=O)NCC3CCCO3)cc2)cc1OC (stereo not drawn),0%,-8%,-5%,-3%,113%,1%
CSc1cccc(NC(=O)C2CCCN(C(=O)c3cnn(-c4ccc(F)cc4)c3-n3cccc3)C2)c1 (stereo not drawn),-2%,.,.,.,.,-3%
Cc1cc(NC(=O)c2coc(=O)c(Br)c2)ccc1C(C)C,8%,0%,-17%,-13%,16µM*,0%
O=C(Nc1nnc(-c2ccc3c(c2)CCCC3)o1)c1ccc(Cl)cc1Cl,?,4%,-11%,?,35µM*,1%
COc1ccc(C(=O)/C=C/Nc2cccc(O)c2)cc1,5%,25µM*,-11%[3.69 µM],-10%,-23%,.
Cc1cc(NC(=O)c2sc(Nc3ccc(F)c(Cl)c3)nc2N)no1,-3%,-5%,10%,1%,20µM*,-6%
Nc1ccc(N2CCOCC2)c2nonc12,-2%,-5%,-15%,2.8µM*,-15%,-25%
O=C(O)c1cccc(N2C(=O)C=CC2=O)c1,.,.,0%,.,.,?
COc1ccc(NC(=O)N2CCc3c(sc4c3CCCC4)C2c2ccc(F)cc2)cc1 (stereo not drawn),5%,.,.,.,.,-10%
CCOc1ccc(NC(=O)CSc2nc(-c3ccccc3)c3cc(OCC)ccc3n2)cc1,22%,.,.,.,.,-2%
CCc1ccc(N(C(C)=O)C2C=CS(=O)(=O)C2)cc1 (stereo not drawn),3%,2%,-15%,0%,0.16µM*,0%
Cc1ccc(C(=O)NC(=S)Nc2ccc(-c3ccc(CO)o3)cc2)cc1,6%,-6%[11.5 µM],6%,-8%,25µM*,-4%
NC[C@@H]1O[C@@H](O[C@H]2[C@@H](O)[C@H](O[C@@H]3[C@@H](O)[C@@H](N)C[C@H](N)[C@H]3O[C@H]3O[C@H](CN)[C@@H](O)[C@@H](O)[C@H]3N)O[C@H]2CO)[C@H](N)[C@@H](O)[C@@H]1O,.,.,.,.,.,-3%
S=c1[nH]nc(-c2ccc(Br)cc2)n1-c1ccc2c(c1)OCCO2,-2%,?,20%,6%,-44%,?
COc1cccc(OC)c1C(=O)NC(C)C12CC3CC(CC(C3)C1)C2 (stereo not drawn),0%,-3%,10µM*,4%,27%,-1%
C[CH2][Hg][S]c1ccccc1C(=O)O,.,.,-21%,13µM*,.,11µM*
CC1=C(C)/C(=N\OS(=O)(=O)c2ccccc2)C=CC1=O,1%,7%,7.9µM*,4.5µM*,-20%,2%
CCOc1ccc(S(=O)(=O)Nc2cccc(OC)c2)c2cccnc12,-3%,.,.,.,.,-1%
O=C(/C=C/c1ccc([N+](=O)[O-])cc1)/C=C/c1ccco1,-11%,-9%,.,-6%,20µM*,.
Oc1ccc(/C=N/n2c3ccccc3c3ccccc32)cc1,0%,7%,32µM*,-5%,-28%,5%
C=CC(C1=CC(=O)C(OC)=CC1=O)c1ccccc1 (stereo not drawn),.,.,.,20µM*,.,.
SMILES,AmpC detergent,LmPK inh,RE007 growth inh,FBPA Giardia inh,AmpC inh no detg,Tb PYK inh
COc1ccc(C(=O)Cn2c(=O)n3nc(CCn4nc(C)cc4C)nc3c3cc(OC)c(OC)cc32)cc1,6%,.,.,.,.,6%
Cc1ccccc1C(=O)n1nc(-c2ccco2)nc1NCc1cccs1,1%,.,.,.,.,-1%
COc1ccc(Br)cc1CNc1ccc(O)cc1,?,2%,?,16µM*,28µM*,1%
CN1/C(=C\C(=O)c2cccs2)Sc2ccccc21,-5%,11µM*,-19%,-26%,-24%,-17%
CCNc1ccccc1CP(=O)(c1ccccc1)c1ccccc1O (stereo not drawn),-9%,6%,-19%,1.8µM*,10%,-24%
CCCCN(C(=O)C1CCC(CNS(=O)(=O)c2cccc3nsnc23)CC1)c1ccccc1 (stereo not drawn),-1%,.,.,.,.,3%
CCCc1cc(C(=O)NCc2cccnc2)no1,-14%,-2%,9%,1%,-8%,4%
O=C(CCCOC(=O)c1ccc(O)cc1O)c1ccccc1,4%,.,0%,.,-21%,0%
CCOC(=O)/C(C)=C1\NC(C)(C)Cc2ccccc21,25µM*,12%,0%,-20%,?,?
O=C(Nc1ccc(F)cc1)c1cc(S(=O)(=O)N2CCCCC2)cs1,4%,10%,11%,1%,22µM*,-7%
CCCCN(CC)C(=O)CSc1nc2n[nH]c(C)c2c(=N)n1-c1cccc(Cl)c1,-8%,.,.,.,.,0%
N#CCC(=O)Nc1ccc(C(=O)OCC(=O)Nc2cccc(C(F)(F)F)c2)cc1,?,10%,5%,-1%,16µM*,-6%
CCOC(=O)Cc1c(C)nc(N)[nH]c1=O,6%,3%,14%,10%,-26%,1%
Cc1ccc(C)c(NC(=O)CSc2nc3nc(-c4cccs4)cc(C(F)(F)F)c3c(=O)[nH]2)c1,-1%,5%,2%,17%,3.5µM*,0%
CC(C)c1ccc(NC(=O)c2cc3c(=O)[nH]c4ccccc4c3n2C)cc1,0%,.,.,.,.,1%
Cc1cccc(C(=O)NNC(=O)c2c(O)c3ccccc3n(C)c2=O)c1,-4%,-7%,40µM*,4%,9%,5%

# From PubChem BioAssay
